Laboratory results taken from PubChem BioAssay AID736 (The Scripps Research Institute Molecular Screening Center, 2007).
Among all 97,000 compounds or so, about 210 (0.22%) were called active. Rule as the data show it: active = inhibition above about 45%; inactive = the rest. Only a selection was taken, and actives are over-represented in it overall.

molecular target: Sphingosine 1-phosphate receptor 2 (Homo sapiens) (UniProt O95136); experiment: human S1P2 receptor antagonists, primary screen, cell-based (AID 736); conditions: cell-based S1P2 antagonist assay, at 5 µM, stronger effect = higher value;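 also: CRE beta-lactamase reporter cells expressing human S1P2 stimulated with S1P; 0% = agonist at EC80 alone and 100% = agonist plus reference antagonist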
Sequence (O95136 whole entry, looked up): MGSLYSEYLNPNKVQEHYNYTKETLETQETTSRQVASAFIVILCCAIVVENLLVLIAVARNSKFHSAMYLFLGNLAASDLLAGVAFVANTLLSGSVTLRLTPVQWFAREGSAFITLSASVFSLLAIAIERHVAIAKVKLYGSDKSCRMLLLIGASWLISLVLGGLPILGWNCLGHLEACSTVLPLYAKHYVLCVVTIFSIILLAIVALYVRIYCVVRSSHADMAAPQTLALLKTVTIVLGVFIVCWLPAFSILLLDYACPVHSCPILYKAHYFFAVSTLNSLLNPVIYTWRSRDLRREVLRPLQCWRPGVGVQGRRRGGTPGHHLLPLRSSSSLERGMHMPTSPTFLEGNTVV

SMILES	inhibition
O=C(Nc1ccc2c(c1)OCCO2)c1ccc(Cl)c(S(=O)(=O)N2CCCCC2)c1	-2.73% (inactive)
CCN(c1ccccc1)S(=O)(=O)c1ccc(C(=O)Nc2nccs2)cc1	-3.2% (inactive)
Cc1cc2nc(SCCN3CCOCC3)[nH]c2cc1C	6.34% (inactive)
Cc1cccc(NC(=O)Cn2cc(C(=O)c3ccco3)c3ccccc32)c1	16.7% (inactive)
COc1cccc(N2CCN(C3CC(=O)N(c4ccc(Cl)cc4)C3=O)CC2)c1 (stereo not given)	-1.94% (inactive)
COc1ccc(NC(=O)/C(Cl)=C(/Cl)S(=O)Cc2ccc(C)cc2)cn1 (stereo not given)	98.7% (active)
N=c1oc2ccccc2cc1C(=O)N/N=C/c1ccccc1	10.7% (inactive)
CCOC(=O)C(C)n1cnc2sc(C)c(C)c2c1=O (stereo not given)	-21.8% (inactive)
O=C(NCN1CCN(CCO)CC1)c1cnccn1	4.69% (inactive)
CC(C)CC(=O)N1CCC(O)(CS(=O)(=O)Cc2ccccc2)CC1	5.12% (inactive)
CCC(C)NC(=O)CSC1=Nc2ccccc2C2=NC(CCC(=O)NCc3ccco3)C(=O)N12 (stereo not given)	1.95% (inactive)
COc1ccc(C(=O)Cc2cnn(-c3ccccc3)c2)c(O)c1	-22.1% (inactive)
CCN1CCN(CCCCOc2ccccc2F)CC1	-15.3% (inactive)
O=C(Cc1c(O)c2ccccc2[nH]c1=O)NCc1ccccc1	2.46% (inactive)
Cc1nnc(SCc2nc3ccccc3nc2C)s1	-20.9% (inactive)
CCN1CCCC1CNc1ncnc2c1[nH]c1ccc(F)cc12 (stereo not given)	-0.72% (inactive)
CC1(C)C2CCC13CS(=O)(=O)NC3C2 (stereo not given)	2.66% (inactive)
O=C(CSc1ncn[nH]1)Nc1ccnc2ccccc12	2.49% (inactive)
CCCSC(=S)NC1CCS(=O)(=O)C1 (stereo not given)	15.8% (inactive)
Cn1nc([N+](=O)[O-])nc1Sc1ccc(C(C)(C)C)cc1	1.08% (inactive)
CC(=O)N1CCCc2cc(S(=O)(=O)CCC(=O)N3CCN(c4ccccc4)CC3)ccc21	0.06% (inactive)
O=C(Cc1ccc(-n2c(=O)c3sccc3n(Cc3ccc(F)cc3)c2=O)cc1)NCc1ccco1	14.3% (inactive)
Cc1ccc(/C=N/NC(=O)C2=NNC(c3ccccc3)(c3ccccc3)C2)c(O)c1	-25.5% (inactive)
CCCCCCCC(=O)NC(Nc1ccccc1OC)C(Cl)(Cl)Cl (stereo not given)	-5.42% (inactive)
COC(=O)C(NC(=O)c1ccc(OC)cc1)(Nc1ncc(S(=O)(=O)c2ccc([N+](=O)[O-])cc2)s1)C(F)(F)F (stereo not given)	19.9% (inactive)

SMILES	inhibition
Cc1nn(C(C)CC(=O)O)c(C)c1C (stereo not given)	-0.29% (inactive)
CC1CCN(CC(=O)c2c[nH]c3ccccc23)CC1	12.6% (inactive)
O=C(/C=C/c1cc2c(cc1Br)OCO2)NCc1ccc(Cl)cc1	12.8% (inactive)
COc1cccc(NC(=O)Cc2ccc(C)cc2)c1	-17% (inactive)
O=C(Nc1ccc(Cl)cc1)c1ccsn1	11.1% (inactive)
CC1(C)NC(=O)N(CCCCSc2ccc(Cl)cc2)C1=O	11.3% (inactive)
COc1cc(N2CCCC2)c(OC)cc1/C=C(/C#N)c1cccc(Br)c1	-9.11% (inactive)
O=C1CCCN1CCCNc1ncnc2c1[nH]c1ccccc12	15.4% (inactive)
Cc1cc(=O)[nH]c(SCc2cccc(F)c2)n1	-28.1% (inactive)
COC(=O)CSc1nc(C)c2ccc(OC)cc2n1	7.81% (inactive)
CCCCOC(=O)Cn1c(=O)n(CC(=O)OCCCC)c2cc(C)ccc21	-1.39% (inactive)
CCOC(=O)c1ccccc1NS(=O)(=O)c1ccc(OC)cc1	-9.6% (inactive)
CC(N)C12CC3CC(CC(O)(C3)C1)C2 (stereo not given)	-17.7% (inactive)
COc1ccc(OC)c(NC(=O)c2cnn(-c3ccccc3Cl)c2NC(=O)c2ccco2)c1	-6.97% (inactive)
O=C(CSc1nnnn1-c1ccccc1)NCc1ccco1	-4.03% (inactive)
Fc1ccc(-n2c(Cc3ccccc3)nnc2SCc2nc(-c3ccc(Cl)cc3)no2)cc1	-18.9% (inactive)
Cc1nn(C)cc1/C=N/NC(=O)c1sc2ccccc2c1Cl	-19.2% (inactive)
CCOC(=O)c1cc(C#N)c(N2CCCCC2)nc1-c1ccccc1	1.48% (inactive)
Cn1nc(C(F)(F)F)c2cc(NC(=O)OCC(C)(C)C)sc21	-6.24% (inactive)
O=C(Nc1nccs1)c1cc(S(=O)(=O)N2CCOCC2)c(Cl)cc1Cl	0.95% (inactive)
CC(C)(C)n1nnnc1C(c1ccc(F)cc1)N1CCN(Cc2ccc3c(c2)OCO3)CC1 (stereo not given)	9.67% (inactive)
O=C(Nc1cccc2ccccc12)c1onc2c1CCCC2	-13% (inactive)
C=CCN(C(=O)Nc1ccc2oc(C)nc2c1)c1ccccc1	3.19% (inactive)
Cn1c(NN)nc2sc3c(c2c1=O)CCC3	-7.52% (inactive)
O=C(NCCN1CCN(Cc2ccccc2)CC1)c1cc2c(=O)[nH]c3ccccc3c2s1	-27.2% (inactive)

SMILES	inhibition
O=c1cc(CN2CCN(c3cccc(Cl)c3)CC2)c2cc3c(cc2o1)CCCC3	2.36% (inactive)
Cc1onc(-c2ccccc2Cl)c1C(=O)OCC(=O)c1ccccc1	-10% (inactive)
O=C(CCCN1C(=O)c2cccc3cccc(c23)C1=O)N1CCN(Cc2ccc3c(c2)OCO3)CC1	13.4% (inactive)
CCOC(=O)C1(S(=O)(=O)c2ccccc2)CCN(Cc2ccccc2)CC1	17% (inactive)
O=C1c2ccccc2C(=O)N1CCC(c1ccccc1)c1ccco1 (stereo not given)	11.1% (inactive)
Cc1cc([N+](=O)[O-])c(N2CCC[C@@H]2C(=O)O)c([N+](=O)[O-])c1	16.9% (inactive)
CCOC(=O)C1C(=O)NCC1c1ccccc1 (stereo not given)	-4.06% (inactive)
CCc1ccc(C2C(C#N)=C(N)Oc3n[nH]c(CC(=O)OC)c32)cc1 (stereo not given)	-30.6% (inactive)
c1cnc(Nc2nc(-c3ccc4ccccc4c3)cs2)nc1	10.4% (inactive)
COc1ccc(C(=O)Nc2nc(-c3ccc(S(=O)(=O)N4CCOCC4)cc3)cs2)cc1	19.7% (inactive)
Cc1ccc(-c2cnc(NC(=O)CCC(=O)N(C)Cc3ccccc3)n2C)cc1	15.9% (inactive)
CC(C)(C)c1ccc(C(=O)NNC(=O)Cc2ccccc2)cc1	-7.08% (inactive)
Fc1ccc2[nH]c3c(N4CCN(Cc5ccc6c(c5)OCO6)CC4)ncnc3c2c1	80.7% (active)
FC(F)(F)c1nnc2ccc(N3CCN(c4ccccc4)CC3)nn12	0.81% (inactive)
COc1ccc(N2CCN(Cc3ccc(Br)s3)CC2)cc1	-19.3% (inactive)
Brc1ccc(-c2nnc(-c3ccccc3)o2)o1	-21.1% (inactive)
O=C(Nc1cccc2ncccc12)C(Cl)(Cl)Cl	7.55% (inactive)
Cc1[nH]n(-c2ccc(Cl)cc2)c(=O)c1/C=N/n1c(C)nc2ccccc2c1=O	2.28% (inactive)
O=C(Nc1ccccc1)c1nnsc1S(=O)(=O)c1ccc(Cl)cc1	61.4% (active)
CCCCNC(=O)C1CCCNC1=O (stereo not given)	0.22% (inactive)
COCCn1c(C)cc(C2=NNC(=Nc3ccc(F)cc3)SC2)c1C	8.96% (inactive)
Cc1ccc(-c2ccnc3nc(Sc4ncc(C(F)(F)F)cc4Cl)nn23)cc1	-3.44% (inactive)
CCOc1cccc(C(=O)Nc2nnc(-c3cccs3)s2)c1	-13.1% (inactive)
Cc1ccc(CNC(=O)c2ccccc2CCc2ccccc2)cc1	-23.4% (inactive)
CCOC(=O)c1sc(NC(=O)CSc2nc(C)cc(C(F)(F)F)n2)c(C#N)c1C	-9.87% (inactive)

SMILES	inhibition
COc1ccc(Cl)cc1NC(=O)CN(C)C(=O)CNC(=O)C12CC3CC(CC(C3)C1)C2	-3.56% (inactive)
Cc1cc(C)cc(OCC(=O)Nc2nc3ccc([N+](=O)[O-])cc3s2)c1	4.48% (inactive)
Clc1ccc(CSc2nnc(/C=C/c3ccccc3)o2)c(Cl)c1	-0.17% (inactive)
CS(=O)(=O)Nc1cccc(C2=NN(S(=O)(=O)c3ccccc3)C(c3cccs3)C2)c1 (stereo not given)	21.1% (inactive)
Cc1ccc(O/C=C2\OC(=O)c3ccccc32)cc1	-18.2% (inactive)
N=c1c2c(-c3ccccc3)c(-c3ccccc3)oc2ncn1Cc1ccco1	2.42% (inactive)
CCOc1ccc(-n2c(N)c(C(=O)NCC3CCCO3)sc2=S)cc1 (stereo not given)	1.44% (inactive)
c1ccc(CC2CCN(c3nc4ccccc4n4cnnc34)CC2)cc1	-5.6% (inactive)
Cc1nc2ccccc2cc1OCc1ccc(F)cc1	56.8% (active)
O=C1c2ccccc2NC(c2ccc(-c3cccc(Cl)c3)o2)N1O (stereo not given)	9.34% (inactive)
O=C(NNC(=O)c1cccnc1)Nc1ccccc1	8.67% (inactive)
FC(F)(F)c1cccc(NC(=S)Nc2cccc(Cl)c2)c1	-0.66% (inactive)
COc1ccc(C(=O)Oc2cc(/C=N/NS(=O)(=O)c3ccc(C)cc3)ccc2OC)cc1	1.84% (inactive)
CCN(CC)Cc1csc2ccc(Br)cc12	-1.56% (inactive)
O=C(Nc1ccc2oc(-c3ccc4ccccc4c3)nc2c1)c1cccs1	7.93% (inactive)
CCN(CC)CCn1c2ccc(Cl)cc2c2nc(C)sc21	-30.3% (inactive)
CCc1ccccc1NC(=O)/C(=C/c1ccccc1)c1ccccc1	9.77% (inactive)
CC(=O)NS(=O)(=O)c1ccc(NC(=S)NC(=O)C(C)(C)C)cc1	1.69% (inactive)
O=C(CCS(=O)(=O)c1cccc2nsnc12)N1CCN(c2ccccc2F)CC1	11.1% (inactive)
CCN(CC)C(=O)CSc1nc2ccccc2o1	3.55% (inactive)
O=C(NCCCN1CCCCC1)c1ccc2c(c1)NC(=O)C(N1CCOCC1)S2 (stereo not given)	14.6% (inactive)
O=C(Nc1ccn(Cc2ccccc2F)n1)c1ccc(COc2ccc(Cl)cc2Cl)o1	6.95% (inactive)
CCN(CC)S(=O)(=O)c1ccc(N2CCOCC2)c(C(=O)O)c1	0.01% (inactive)
CC(C)NC(=O)NC(=O)COC(=O)c1ccc(NC(=O)CC#N)cc1	-12.5% (inactive)
Cc1nnsc1S(=O)(=O)Cc1ccccc1Cl	6.79% (inactive)
